The target of the test is Solute carrier family 2, facilitated glucose transporter member 1 (Homo sapiens) (UniProt P11166). The experiment in a line: ST_JUDE_LEISH: Cytotoxicity at 2uM final concentration against transgenic Leishmania Mexicana promastigotes LmGLUT1 that are glucose transport deficient and complemented with the human glucose transporter GLUT1. Activity is measured by DNA content using SYBR green in vitro. The class given is functional.
Solute carrier family 2, facilitated glucose transporter member 1 (Homo sapiens), sequence (P11166 whole entry): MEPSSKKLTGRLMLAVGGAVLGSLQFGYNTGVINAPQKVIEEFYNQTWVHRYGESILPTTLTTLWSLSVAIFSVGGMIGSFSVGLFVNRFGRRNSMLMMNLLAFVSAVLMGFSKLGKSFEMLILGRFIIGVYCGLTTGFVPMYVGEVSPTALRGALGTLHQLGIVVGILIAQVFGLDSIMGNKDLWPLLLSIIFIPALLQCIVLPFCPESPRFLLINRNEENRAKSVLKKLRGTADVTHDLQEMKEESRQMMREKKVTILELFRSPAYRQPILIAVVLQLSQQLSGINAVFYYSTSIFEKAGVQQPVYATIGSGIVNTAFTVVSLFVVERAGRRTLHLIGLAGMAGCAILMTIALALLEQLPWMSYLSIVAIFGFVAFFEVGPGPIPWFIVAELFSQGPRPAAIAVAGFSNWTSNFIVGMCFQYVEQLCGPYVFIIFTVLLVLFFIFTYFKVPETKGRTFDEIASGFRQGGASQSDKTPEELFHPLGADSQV
Turning to `OC(CNCc1ccccc1OCc1ccccc1)c1cccc(Br)c1` (stereo unspecified), the inhibition turned out to be 4.31%.

Consider `Cc1cccc2nc(-c3cccc(-c4ccc(NC(=O)NCc5ccccc5)cc4)c3)[nH]c12`, for which the inhibition is 1.51%. As for `Cc1ccccc1CNc1ccc2nc(N)nc(N)c2c1`, the inhibition is 1.01%. Consider `Cc1ccc(S(=O)(=O)n2nccc2-c2c(-c3ccc(Cl)cc3)noc2C)cc1`, for which the inhibition worked out at 3.44%. For the compound `Brc1cccc(Nc2nccc(Nc3ccc(Oc4ccccc4)cc3)n2)c1`, the inhibition came out at 6.01%. The result for `CC1(C)NC(N)=NC(=N)N1OCCCOc1cc(Cl)ccc1Cl` reads 13.6%; that for `O=C(NCc1ccc(F)cc1)c1ccc(N2CCN(c3ccncc3)CC2)cn1`, 2.68%; that for `CCCNCc1ccc(-c2ccc(CN(CC3CCCO3)C(=O)COc3ccccc3Cl)cc2)nc1` (stereo unspecified), 4.33%. The result for `Cc1nc(Nc2ccc(F)cc2)nc(N2CCc3ccccc3C2C)c1CO` (stereo unspecified) reads 5.38%. Under `N#Cc1cccc(CN2CCCN(Cc3cccc(C(=O)Nc4ccc(Cl)cc4)c3)CC2)c1` stands 0.81%; under `Cc1[nH]c(C)c([N+](=O)[O-])c(=O)c1-c1ccc(Oc2ccc(OC(F)(F)F)cc2)cc1`, 0.69%; under `COc1ccc(NC(=O)Nc2ccc(C)c(-c3ccc(C(=O)Nc4ccncc4)cc3)c2)cc1`, 1.53%. Consider `COc1ccc(NC(=O)Nc2ccc(Nc3nc(C)cc(N4CCCC4)n3)cc2)cc1`, for which the inhibition stood at 4.49%. The result for `COc1ccc(CNCC(C)(C)c2nc(-c3ccc(Cl)c(O)c3)c(-c3ccncc3)[nH]2)cc1` reads 0.93%; that for `O=C(Cc1ccc(NC(=O)c2ccc(O)c(-c3ccc(Cl)c(Cl)c3)c2)cc1)NCCN1CCCCC1`, -0.79%; that for `COc1cc(C(=O)Nc2ccc3nc(N4CCN(C)CC4)cc(C)c3c2)cc(OC)c1OC`, 1.09%.

The inhibition is the relative decrease from the control value, in per cent.

The values are drawn from ChEMBL document CHEMBL3433997, “St. Jude Leishmania screening dataset” (2016).
